Where “and” joins values, the source holds several entries; their conditions need not be identical. Equal entries are not always repeated. A structure can be active in one record and inactive in another. Calls of active or inactive are those of the source. The calls were made as follows: active = hit-call score of the fitted dose curve at least 0.9, where 1 is the maximum; inactive = score below 0.9.
How the values were obtained:
[1] = ATG_CRE_CIS: Attagene CIS-FACTORIAL HepG2 Assay for human cAMP Responsive Element (CRE) binding protein 3 (AID 2282926); details: HepG2 CRE cis-reporter, Attagene multiplexed mRNA; actives raise or lower the signal
How it was run: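 HepG2 cells transiently transfected with cis-element-driven multiple reporter transcription units; CRE reporter mRNA measured 24 h after dosing by RT-PCR, 6-FAM labelling, HpaI digestion and capillary electrophoresis. Bidirectional fit versus DMSO baseline.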

[2] = target: CCAAT/enhancer-binding protein beta (Homo sapiens) (UniProt P17676); test: ATG_C_EBP_CIS: Attagene CIS-FACTORIAL HepG2 Assay for human CCAAT/Enhancer Binding Protein (C/EBP) beta (AID 2282927); details: HepG2 Attagene cis-factorial transcription factor reporter; actives raise or lower the signal
How it was run: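 HepG2 transiently transfected with multiplexed reporter units under cis-regulatory promoters reporting endogenous C/EBPb activity. After 24 h exposure, reporter mRNA assayed by RT-PCR, fluorescent labelling, HpaI digestion and capillary electrophoresis; bidirectional fitting versus DMSO.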

[3] = ATG_CMV_CIS: Attagene CIS-FACTORIAL HepG2 Assay for human CMV (Internal Marker) (AID 2282928); details: HepG2 CMV promoter reporter, transcription factor profiling; actives raise or lower the signal;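 also: endpoint acts as a background internal control marker rather than a target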
How it was run: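 HepG2 cells transiently transfected with multiple cis-regulated reporter units; 24 h compound exposure. Reporter mRNA quantified by RT-PCR, 6-FAM primer-extension labeling, HpaI digestion and capillary electrophoresis; bidirectional fitting against DMSO baseline.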

[4] = ATG_DR4_LXR_CIS: Attagene CIS-FACTORIAL HepG2 Assay for human Liver X Receptor (LXR), DR4 submotif (AID 2282929); details: HepG2 Attagene DR4 cis-reporter, mRNA transcription; actives raise or lower the signal
How it was run: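 HepG2 cells were transiently transfected with multiple cis-regulated reporter units and dosed for 24 hours. The DR4 reporter mRNA was quantified by RT-PCR, 6-FAM labelling and capillary electrophoresis. Bidirectional fits used DMSO as baseline.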

[5] = target: Aryl hydrocarbon receptor (Homo sapiens) (UniProt P35869); test: ATG_Ahr_CIS: Attagene CIS-FACTORIAL HepG2 Assay for human Aryl Hydrocarbon Receptor (Ahr) (AID 2282930); details: HepG2 AhR cis-factorial reporter transcription; actives raise or lower the signal
How it was run: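 HepG2 cells transiently transfected with cis-element-driven multiplexed reporter units; endogenous AhR activity read as reporter mRNA 24 h after dosing, via RT-PCR, 6-FAM labelling, HpaI digestion and capillary electrophoresis. Bidirectional fit relative to DMSO.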

[6] = ATG_AP_1_CIS: Attagene CIS-FACTORIAL HepG2 Assay for human Activator Protein 1 (AP-1) (AID 2282931); details: HepG2 Attagene cis-factorial AP-1 reporter mRNA; actives raise or lower the signal
How it was run: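 HepG2 cells transiently transfected with cis-element-driven reporter transcription units, dosed for 24 hours. Reporter mRNA measured by RT-PCR, 6-FAM labelling, HpaI digestion and capillary electrophoresis. Bidirectional fitting against DMSO baseline.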

[7] = ATG_AP_2_CIS: Attagene CIS-FACTORIAL HepG2 Assay for human Activator Protein 2 (AP-2) (AID 2282932); details: HepG2 AP-2 cis-reporter, Attagene transcription factor profiling; actives raise or lower the signal
How it was run: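 Multiplexed mRNA reporter assay in HepG2: cis-regulated units report endogenous factor activity after 24 h treatment. Fluorescence from capillary electrophoresis of RT-PCR products gives the signal, with DMSO as baseline.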

[8] = ATG_BRE_CIS: Attagene CIS-FACTORIAL HepG2 Assay for human Bone Morphogenetic Protein (BMP) Response Element (BRE) (AID 2282933); details: HepG2 BMP response element reporter, Attagene transcription factor profiling; actives raise or lower the signal
How it was run: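 A HepG2 multiplex reporter system measured inducible reporter mRNA 24 h post-dosing. Detection: RT-PCR, 6-FAM primer extension, HpaI digestion, capillary electrophoresis. Activity fitted bidirectionally relative to DMSO.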

[9] = target: Retinoic acid receptor alpha (Homo sapiens) (UniProt P10276); test: ATG_DR5_RAR_CIS: Attagene CIS-FACTORIAL HepG2 Assay for human Retinoic Acid Receptor Alpha (RARE), DR5 submotif (AID 2282934); details: HepG2 Attagene cis-factorial RARE DR5 reporter, mRNA; actives raise or lower the signal;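 as to AC50: reporter responds to endogenous RAR alpha beta and gamma in HepG2 not RARA alone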
How it was run: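 HepG2 cells transiently transfected with multiplexed reporter units; DR5 cis-element drives reporter through endogenous transcription factors. After 24 h dosing, reporter mRNA quantified by RT-PCR, fluorescent labeling, HpaI digestion and capillary electrophoresis; bidirectional fitting versus DMSO.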

[10] = target: Transcription factor E2F1 (Homo sapiens) (UniProt Q01094); test: ATG_E2F_CIS: Attagene CIS-FACTORIAL HepG2 Assay for human E2F Transcription Factor 1 (AID 2282935); details: HepG2 Attagene cis-reporter, E2F reporter RNA transcripts; actives raise or lower the signal
How it was run: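 Measures reporter transcript levels via RT-PCR with capillary electrophoresis detection in HepG2 cells harboring cis-regulated reporter units; 24 h post-dose; bidirectional curve fitting with DMSO as baseline.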

[11] = ATG_E_Box_CIS: Attagene CIS-FACTORIAL HepG2 Assay for human Enhancer Box (E-box) (AID 2282936); details: HepG2 E-box cis-reporter transcription, actives raise or lower the signal
How it was run: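 First, HepG2 cells receive multiple cis-regulated reporter constructs by transient transfection. Next, chemicals are applied for 24 h. Finally, reporter mRNA is quantified via RT-PCR and capillary electrophoresis, with DMSO as baseline.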

[12] = ATG_EGR_CIS: Attagene CIS-FACTORIAL HepG2 Assay for human Early Growth Response 1 (EGR1) (AID 2282938); details: HepG2 Attagene CIS-FACTORIAL EGR reporter mRNA; actives raise or lower the signal
How it was run: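 HepG2 cells transiently transfected with cis-element-driven multiplexed reporter units, dosed for 24 h. EGR1-element reporter mRNA quantified by RT-PCR, 6-FAM labelling, HpaI digestion and capillary electrophoresis; bidirectional fit versus DMSO.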

[13] = ATG_M_19_CIS: Attagene CIS-FACTORIAL HepG2 Assay for M19 Transcription Factor (Internal Marker) (AID 2282939); details: HepG2 Attagene CIS-FACTORIAL M19 internal marker reporter; actives raise or lower the signal
How it was run: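 Chemical-treated HepG2 (24 h) with MRTU constructs; reporter transcripts detected by fluorescent RT-PCR fragment analysis on capillary electrophoresis. Internal background marker, DMSO as baseline.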

[14] = ATG_ERE_CIS: Attagene CIS-FACTORIAL HepG2 Assay for Estrogen Response Element (ERE) (AID 2282940); details: HepG2 ERE cis-reporter, Attagene RNA transcript; actives raise or lower the signal
How it was run: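 Human liver cells (HepG2) bearing transiently transfected, promoter-regulated reporter units were exposed 24 h. Reporter mRNA induction was detected by capillary electrophoresis of labelled RT-PCR products and fitted bidirectionally to DMSO.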

[15] = ATG_Ets_CIS: Attagene CIS-FACTORIAL HepG2 Assay for human Erythroblast Transformation Specific (ETS) (AID 2282941); details: HepG2 ETS cis-reporter transcription, actives raise or lower the signal
How it was run: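 HepG2 cells transiently transfected with cis-promoter reporter transcription units were dosed for 24 h; reporter mRNA was measured by RT-PCR, 6-FAM primer extension, HpaI digestion and capillary electrophoresis, with bidirectional fitting against DMSO baseline.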

[16] = target: Hepatocyte nuclear factor 3-beta (Homo sapiens) (UniProt Q9Y261); test: ATG_FoxA2_CIS: Attagene CIS-FACTORIAL HepG2 Assay for human Forkhead box A2 (FOXA2) (AID 2282942); details: HepG2 cis-reporter transcription factor activity, 24 h; actives raise or lower the signal
How it was run: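 HepG2 transiently transfected with a multiplexed cis-promoter reporter library read endogenous FOXA2 activity. After 24 h compound exposure, reporter mRNA was quantified by RT-PCR, HpaI digestion and capillary electrophoresis. Bidirectional fit against DMSO.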

[17] = ATG_FoxO_CIS: Attagene CIS-FACTORIAL HepG2 Assay for human Forkhead box O (FoxO) (AID 2282943); details: HepG2 Attagene cis-reporter, FoxO element, mRNA; actives raise or lower the signal
How it was run: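 HepG2 cells transiently transfected with cis-element-driven reporter units report endogenous FoxO activity. After 24 h chemical exposure, reporter mRNA quantified by RT-PCR, fluorescent labeling, HpaI digestion and capillary electrophoresis; bidirectional fit versus DMSO.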

[18] = ATG_GATA_CIS: Attagene CIS-FACTORIAL HepG2 Assay for human GATA Binding Protein (AID 2282944); details: HepG2 GATA cis-element reporter, Attagene multiplex mRNA; actives raise or lower the signal
How it was run: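 Transfected cis-reporter HepG2 cells were treated with chemicals for 24 hours. Total RNA was then converted to cDNA, amplified with reporter-specific primers and analysed by fluorescent capillary electrophoresis, using DMSO-treated wells as baseline.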

[19] = ATG_GLI_CIS: Attagene CIS-FACTORIAL HepG2 Assay for human Zinc Finger Protein GLI1 (AID 2282945); details: HepG2, Attagene cis-factorial reporter mRNA, GLI element; actives raise or lower the signal
How it was run: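 Transiently transfected HepG2 cells report endogenous transcription factor activity via cis-element-driven reporter units. After 24 h compound exposure, reporter mRNA was measured by RT-PCR with capillary electrophoresis; bidirectional fitting against DMSO baseline.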

[20] = ATG_M_61_CIS: Attagene CIS-FACTORIAL HepG2 Assay for M61 Transcription Factor (Internal Marker) (AID 2282937); details: HepG2 Attagene CIS-FACTORIAL M61 internal marker reporter; actives raise or lower the signal
How it was run: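 HepG2 cells transiently transfected with multiplexed cis-promoter reporter units reporting endogenous transcription factor activity, measured 24 h after dosing. Reporter mRNA quantified by RT-PCR and capillary electrophoresis; bidirectional fit against DMSO baseline.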

Measured: AC50

Sequence of Hepatocyte nuclear factor 3-beta (Homo sapiens) (Q9Y261 whole entry, looked up): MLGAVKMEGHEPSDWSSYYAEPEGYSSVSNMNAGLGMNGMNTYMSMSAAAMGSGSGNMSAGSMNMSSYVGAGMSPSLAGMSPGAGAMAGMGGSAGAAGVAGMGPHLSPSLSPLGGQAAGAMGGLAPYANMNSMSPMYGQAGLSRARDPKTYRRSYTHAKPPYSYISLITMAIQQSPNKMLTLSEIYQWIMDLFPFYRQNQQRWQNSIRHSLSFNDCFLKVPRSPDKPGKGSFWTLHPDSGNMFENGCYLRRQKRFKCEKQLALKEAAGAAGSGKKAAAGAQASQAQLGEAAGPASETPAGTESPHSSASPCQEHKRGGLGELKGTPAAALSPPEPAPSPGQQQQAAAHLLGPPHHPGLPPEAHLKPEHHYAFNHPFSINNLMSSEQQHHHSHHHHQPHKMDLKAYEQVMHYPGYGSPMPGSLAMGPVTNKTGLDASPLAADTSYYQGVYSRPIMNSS
Sequence of CCAAT/enhancer-binding protein beta (Homo sapiens) (P17676 whole entry, looked up): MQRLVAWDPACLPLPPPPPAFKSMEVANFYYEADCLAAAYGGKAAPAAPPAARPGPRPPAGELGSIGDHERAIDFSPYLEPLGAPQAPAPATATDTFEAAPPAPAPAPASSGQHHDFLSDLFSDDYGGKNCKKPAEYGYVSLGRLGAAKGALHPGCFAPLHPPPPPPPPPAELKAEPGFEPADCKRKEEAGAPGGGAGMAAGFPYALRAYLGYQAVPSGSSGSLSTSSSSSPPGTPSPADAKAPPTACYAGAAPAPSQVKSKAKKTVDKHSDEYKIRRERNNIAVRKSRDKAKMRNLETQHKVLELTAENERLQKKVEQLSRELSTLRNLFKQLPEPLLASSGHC
Sequence of Aryl hydrocarbon receptor (Homo sapiens) (P35869 whole entry, looked up): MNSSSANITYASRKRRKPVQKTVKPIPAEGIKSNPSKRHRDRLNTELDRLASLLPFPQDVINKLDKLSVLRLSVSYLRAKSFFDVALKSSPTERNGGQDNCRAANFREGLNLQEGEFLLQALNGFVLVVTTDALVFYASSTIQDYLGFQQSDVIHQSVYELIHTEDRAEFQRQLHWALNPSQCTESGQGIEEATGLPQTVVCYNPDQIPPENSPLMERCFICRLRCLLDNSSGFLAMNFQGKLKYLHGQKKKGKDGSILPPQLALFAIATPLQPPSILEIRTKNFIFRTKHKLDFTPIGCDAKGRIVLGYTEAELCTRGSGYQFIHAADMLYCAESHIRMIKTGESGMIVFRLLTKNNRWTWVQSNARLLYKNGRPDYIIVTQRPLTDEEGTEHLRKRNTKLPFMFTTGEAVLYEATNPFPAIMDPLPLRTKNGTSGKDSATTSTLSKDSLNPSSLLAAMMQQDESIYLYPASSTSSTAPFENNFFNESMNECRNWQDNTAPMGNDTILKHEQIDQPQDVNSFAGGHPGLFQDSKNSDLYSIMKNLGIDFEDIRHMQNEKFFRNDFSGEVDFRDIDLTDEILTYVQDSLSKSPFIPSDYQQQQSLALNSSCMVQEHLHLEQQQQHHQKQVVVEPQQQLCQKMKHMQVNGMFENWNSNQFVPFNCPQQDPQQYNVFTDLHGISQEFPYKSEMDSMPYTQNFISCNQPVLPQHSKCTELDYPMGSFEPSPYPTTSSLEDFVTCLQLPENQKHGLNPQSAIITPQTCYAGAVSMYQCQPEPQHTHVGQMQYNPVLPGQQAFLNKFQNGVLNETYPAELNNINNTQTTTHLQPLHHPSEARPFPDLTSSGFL
Sequence of Transcription factor E2F1 (Homo sapiens) (Q01094 whole entry, looked up): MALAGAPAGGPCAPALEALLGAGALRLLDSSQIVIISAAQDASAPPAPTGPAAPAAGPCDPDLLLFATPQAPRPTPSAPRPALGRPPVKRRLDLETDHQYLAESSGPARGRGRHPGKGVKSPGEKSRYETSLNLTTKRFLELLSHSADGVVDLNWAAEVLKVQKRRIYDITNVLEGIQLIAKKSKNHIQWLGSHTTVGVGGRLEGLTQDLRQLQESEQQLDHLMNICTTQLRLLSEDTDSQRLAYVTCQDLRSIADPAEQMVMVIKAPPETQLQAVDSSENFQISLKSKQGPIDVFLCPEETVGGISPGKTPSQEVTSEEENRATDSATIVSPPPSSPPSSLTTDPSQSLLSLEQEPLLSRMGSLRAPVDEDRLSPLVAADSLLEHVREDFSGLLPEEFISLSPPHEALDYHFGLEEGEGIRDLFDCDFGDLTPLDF
Sequence of Retinoic acid receptor alpha (Homo sapiens) (P10276 whole entry, looked up): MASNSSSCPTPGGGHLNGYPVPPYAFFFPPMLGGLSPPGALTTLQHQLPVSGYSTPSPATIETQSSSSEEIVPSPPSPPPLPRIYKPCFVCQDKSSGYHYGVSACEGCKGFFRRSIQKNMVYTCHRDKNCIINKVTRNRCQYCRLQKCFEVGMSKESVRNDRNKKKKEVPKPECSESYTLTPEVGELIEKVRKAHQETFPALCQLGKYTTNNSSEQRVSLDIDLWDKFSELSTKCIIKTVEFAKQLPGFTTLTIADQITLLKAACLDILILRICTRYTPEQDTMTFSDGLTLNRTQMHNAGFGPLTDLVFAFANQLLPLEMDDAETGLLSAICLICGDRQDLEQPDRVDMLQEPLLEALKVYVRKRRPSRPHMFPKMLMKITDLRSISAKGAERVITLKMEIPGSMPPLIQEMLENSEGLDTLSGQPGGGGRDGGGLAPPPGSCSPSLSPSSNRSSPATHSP

Oc1c(Cl)c(Cl)c(Cl)c(Cl)c1Cl
inactive: [1] | [2] | [4] | [6] | [7] | [9] | [10] | [11] | [12] | [13] | [14] | [15] | [16] | [17] | [18] | [19]
active: [1] 19.3 µM and 10.2 µM | [2] 13.7 µM | [3] 28.7 µM and 8.37 µM and 39.7 µM | [4] 31.6 µM and 34.8 µM | [5] 14 µM and 6.01 µM and 874 nM | [6] 13.7 µM and 3.6 µM | [7] 26.1 µM | [8] 13.6 µM and 18.2 µM and 31.3 µM | [9] 14.1 µM | [11] 67.8 µM | [12] 29.4 µM and 11.2 µM | [14] 13.4 µM | [15] 21.5 µM | [17] 33.6 µM | [19] 82 µM

CCOC(=O)C(O)(c1ccc(Cl)cc1)c1ccc(Cl)cc1
active: [4] 8.72 µM | [5] 8.63 µM | [14] 2.98 µM
inactive: all other assays above

CCCCCCCCCc1ccc(O)cc1
active: [4] 30.2 µM and 11.1 µM | [6] 178 µM | [7] 169 µM | [8] 55.7 µM | [11] 63.2 µM | [18] 49.7 µM | [19] 184 µM
inactive: [1] | [2] | [3] | [4] | [6] | [7] | [8] | [9] | [10] | [11] | [20] | [12] | [13] | [15] | [16] | [17] | [18] | [19]

Oc1ccc(C(c2ccc(O)cc2)(C(F)(F)F)C(F)(F)F)cc1
inactive: [1] | [2] | [3] | [4] | [7] | [8] | [10] | [11] | [12] | [13] | [15] | [16] | [17] | [18] | [19]
active: [1] 11.1 µM and 18.5 µM | [3] 7.18 µM and 8.05 µM | [4] 11.1 µM and 12.8 µM and 8.79 µM | [6] 11.1 µM [middle of 4 runs] | [8] 16 µM | [12] 11.1 µM and 16.5 µM | [14] 127 nM [middle of 4 runs] | [15] 15.5 µM and 17.5 µM

CC(c1ccc(O)cc1)(c1ccc(O)cc1)c1ccc(O)cc1
active: [1] 8.32 µM | [3] 20.2 µM | [4] 7.38 µM | [6] 17.9 µM | [7] 18.1 µM | [8] 18.3 µM | [11] 14.7 µM | [12] 12.8 µM | [14] 0.0955 µM
not listed: [20]
inactive: all other assays above

Source: PubChem BioAssay (EPA / NIEHS)
